The text below walks through data of PubChem BioAssay AID434989 (The Scripps Research Institute Molecular Screening Center, 2010).

The campaign covered roughly 330,000 compounds. About 1,400 (0.42%) were called active. This excerpt belongs to a sample that is enriched for actives. Unmarked numbers belong to inactive results.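 How the source made its calls: active means inhibition above its plate's threshold, mean inhibition of all tested compounds on the plate plus 3 SD (cut at about 37% in these data); inactive means the rest.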

This assay deals with Orexin/Hypocretin receptor type 1 (Homo sapiens) (UniProt O43613). Description: OX1R (HCRTR1) antagonists, primary screen, fluorescence, CHO/OX1R cells, Fluo-8 calcium, orexin A (AID 434989).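 Further: 0% = orexin A challenge wells and 100% = SB-334867-A antagonist wells.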 To be noted: Fluo-8 calcium fluorescence, at 5 µM, active compounds read high.
Orexin/Hypocretin receptor type 1 (Homo sapiens), sequence (O43613 whole entry, looked up): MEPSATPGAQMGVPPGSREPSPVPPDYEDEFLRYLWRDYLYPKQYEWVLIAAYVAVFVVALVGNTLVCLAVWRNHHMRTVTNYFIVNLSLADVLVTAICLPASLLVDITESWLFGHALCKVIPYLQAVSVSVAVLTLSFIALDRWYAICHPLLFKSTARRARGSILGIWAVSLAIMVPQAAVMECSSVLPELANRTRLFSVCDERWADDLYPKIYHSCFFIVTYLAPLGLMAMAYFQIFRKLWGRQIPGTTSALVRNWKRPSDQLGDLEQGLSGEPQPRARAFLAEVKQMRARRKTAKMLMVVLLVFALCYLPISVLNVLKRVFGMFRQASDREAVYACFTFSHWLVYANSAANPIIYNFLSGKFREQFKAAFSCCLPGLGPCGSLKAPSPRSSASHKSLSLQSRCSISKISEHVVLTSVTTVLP
As usually defined, the inhibition is the drop in the measured response relative to a control, in per cent. As to `Cc1ccc(NC(=O)OCc2cncs2)cc1`, the inhibition was -7.33%.

Turning to `Cc1ccc(S(=O)(=O)N(C)c2ccc(OCC(=O)OCc3ccc(C#N)cc3)cc2)cc1`, the inhibition was 0.88%.

Consider `COc1cc(NS(=O)(=O)c2ccc(NC(C)=O)cc2)cc(OC)c1`, for which the inhibition is 9.3%. With `CCN([C@H](CO)C(C)C)S(=O)(=O)c1ccccc1Br` the figure was 1.51%; with `COc1ccc(C(=O)NC2CCCc3c2cnn3-c2cccc(C)c2C)c(OC)n1` (stereo not drawn), 44.8% (active); with `O=C(COC(=O)c1ccccn1)NNC(=O)c1ccc(Br)cc1`, -3.43%. The value for `Cc1nn(-c2ccccc2)nc1C(=O)OCC(=O)N1CCCCC1C` (stereo not drawn) was -14.9%; that for `O=C(/C=C(O)/C=C/c1ccc(O)cc1)/C=C/c1ccc(O)cc1` was 88% (active); that for `COc1ccc2sc(-c3ccc(N(C)C)cc3)c(-c3ccc4cc[nH]c4c3)c2c1` was 1.84%. The value for `Cn1c(N)c(C(=O)COC(=O)c2cnc(Cl)c(Cl)c2)c(=O)n(C)c1=O` was -7.14%; that for `CCCCn1c(N)c(N(CCOC)C(=O)c2cccc(OCc3ccccc3)c2)c(=O)[nH]c1=O` was -25.9%.

On to `CCCN(CC(=O)Nc1ccccc1OC)C(=O)CCC(=O)c1ccc(F)cc1`, for which the inhibition is 44.7% (active). With `O=C(CN1C(=O)NC2(CCOc3ccccc32)C1=O)Nc1cccc([N+](=O)[O-])c1` (stereo not drawn) the figure was -4.96%; with `Cc1c(NC(=O)C(C)OC(=O)c2ccccc2O)c(=O)n(-c2ccccc2)n1C` (stereo not drawn), -6.55%; with `COc1ccccc1N(CCOc1ccccc1)S(=O)(=O)c1ccccc1`, -0.89%.

For `CN(CC(=O)Nc1ccc(OC(F)F)cc1)S(=O)(=O)/C=C/c1ccccc1`, the inhibition was -20%. For the compound `Cn1c(N)c(C(=O)COC(=O)c2cccc(S(=O)(=O)N3CCOCC3)c2)c(=O)n(C)c1=O`, the inhibition was -27.4%. With `CC(=O)C[C@H](O)CC(=O)[C@@H]1OC(=O)[C@@H](C)C/C=C\Cc2ccccc21` the figure was -24.4%; with `CC(C)n1cnc2c(NCc3ccccc3)cc(N[C@@H](CO)Cc3ccccc3)cc21`, -6.91%. With `CCN(CC)S(=O)(=O)c1ccc(N(C)Cc2ccc(C(F)(F)F)cc2)nc1` the figure was 29.3%. For the compound `Cc1cc(C)cc(NC(=O)C2CCCN2S(=O)(=O)c2cccc3cccnc23)c1` (stereo not drawn), the inhibition was 104% (active). As to `Cc1cccc(C(=O)N[C@H](C(=O)NCc2cccs2)C(C)C)c1`, the inhibition is -7.31%. As to `O=C(C[C@H]1C[C@H](C(=O)N2CCOCC2)[C@@]2(CCC3CCCC3)c3[nH]c4ccc(Cl)cc4c3CCN2C1=O)NCc1ccco1`, the inhibition was 21.8%. `Cc1cccc(NC(=O)Nc2cccc(Oc3c(F)c(F)c(F)c(F)c3F)c2)c1`: the inhibition is 50.4% (active). Take `CNS(=O)(=O)c1ccc(N2CCCC2=O)c([N+](=O)[O-])c1`: the inhibition is -6.08%. With `CC(=O)N1CCCc2cc(S(=O)(=O)N3CCCC(C(=O)NCc4ccc(Cl)cc4)C3)ccc21` (stereo not drawn) the figure was -22.5%; with `C/C(N)=C(/C#N)C(=O)COC(=O)c1cc(-c2ccc(C)cc2)nc2ccccc12`, 47.2% (active); with `COc1ccc(NC(=O)C2CCCN(S(=O)(=O)c3cccc4cccnc34)C2)cc1OC` (stereo not drawn), -27.1%. The value for `O=C(NCCN1C(=O)S/C(=C\c2cccnc2)C1=O)c1cccc(OC(F)F)c1` was -28.3%. For the compound `Cc1cc(N2CCCC2)ccc1NC(=O)COc1ccc(Cl)cc1`, the inhibition was 23.4%. The value for `CN(Cc1ccccc1)C(=O)COC(=O)/C=C/c1ccc2c(c1)OCO2` was -11.9%.

As to `Cc1ccccc1NC(=S)NC(=O)Cc1ccc(Cl)cc1`, the inhibition was 17.1%.

Take `COc1ccc(NS(=O)(=O)c2ccc(NC(=S)NC(=O)CC(C)C)cc2)cc1`: the inhibition is 50.3% (active). The value for `C[C@H](CO)N1C[C@H](C)[C@@H](CN(C)S(=O)(=O)c2ccc(F)cc2)Oc2c(NC(=O)Nc3ccccc3)cccc2C1=O` was -5.33%; that for `CN(C(=O)COC(=O)Cc1ccccc1[N+](=O)[O-])C1CCS(=O)(=O)C1` (stereo not drawn) was 1.38%.

With `CCCCCCCCCCOC(=O)Cn1c(COc2cccc(OC)c2)[n+](C)c2ccccc21`, the inhibition is 41.4% (active). The value for `COc1ccc(Nc2ccc([N+](=O)[O-])cn2)cn1` was -22.9%. Turning to `O=C(CCCOc1ccccc1)NNC(=O)c1ccc(Cl)cc1`, the inhibition is -15.2%. With `Fc1ccccc1/C=N/n1c(-c2cccnc2)n[nH]c1=S` the figure was -5.34%; with `Oc1ccc2ccccc2c1N=Nc1nccs1`, 61% (active); with `COc1ccc(CNC(=O)C[C@H]2C[C@H](C(=O)N3CCOCC3)[C@@]3(CCC4CCCC4)c4[nH]c5ccc(Cl)cc5c4CCN3C2=O)cc1OC`, 19.8%. As to `CCOC(=O)[C@H]1[C@H]2COc3ccccc3[C@@H]2N2C(=O)CN(Cc3ccccc3)C(=O)[C@@]12C`, the inhibition was -30.6%. With `C=CC[C@@H](Cc1ccc(F)cc1)C(=O)OC[C@H]1CCCN1C(=O)[C@H](CC=C)CC(=O)N(CCO)Cc1ccccc1` the figure was 24.4%. The value for `O=C(Nc1ccc2ccccc2c1)Nc1ccc2snnc2c1` was 41.4% (active); that for `O=C(Nc1nccs1)C1CCCN1S(=O)(=O)c1cccc2cccnc12` (stereo not drawn) was -11.2%. As to `O=c1c2ccccc2nc2n1C(CSCc1cccc(C(F)(F)F)c1)CS2` (stereo not drawn), the inhibition is 45.5% (active). Turning to `Cc1ccc(S(=O)(=O)N2[C@@H](c3cccc4ccccc34)C(C(=O)O)=C[C@H]2C(C)(C)C)cc1`, the inhibition is -3.21%. With `CCC1CCCCN1C(=S)NC(=O)c1ccco1` (stereo not drawn) the figure was 5.19%; with `O=C(C[C@@H]1C/C=C\CCC(=O)OC[C@@H]2CCCN2C1=O)NCCO`, -14.7%. Consider `COc1cc(OC)cc(C(=O)NC(C(=O)N2CCC2)C(C)C)c1` (stereo not drawn), for which the inhibition is -9.6%. With `CCCc1nc2c(c(=O)c3ccccc3n2C)c(=O)n1C1CCCCCC1`, the inhibition was 41.5% (active). Consider `COc1ccc(C)cc1S(=O)(=O)N1CCN(S(=O)(=O)c2cc(C(=O)O)ccc2C)CC1`, for which the inhibition was -8.92%. With `O=C(Cc1ccc(Cl)cc1)NC(=S)Nc1ccccc1O` the figure was 61.6% (active). As to `O=C1NC(Cc2ccc(O)cc2)c2nc3ccc(Cl)cc3c(=O)n2-c2ccccc21` (stereo not drawn), the inhibition was -10%.

As for `CC(=O)Nc1ccc(NC(=O)COC(=O)C2CCC(C(C)(C)C)CC2)cc1` (stereo not drawn), the inhibition was -1.79%. For the compound `COc1cc(/C=C/C(=O)Nc2ccc(OC)c(S(=O)(=O)N3CCOCC3)c2)ccc1OCC#N`, the inhibition is 9.74%. With `CCCc1nc2c(c(=O)c3ccccc3n2C)c(=O)n1-c1cc(C)cc(C)c1` the figure was -30.9%; with `O=C(CNC(=O)c1cccnc1)N/N=C/c1cccnc1`, 1.04%; with `c1ccc(-c2cc(-c3ccccc3)[nH]n2)cc1`, -9.86%. The value for `C/C=C/c1ccc(OCC(=O)NNC(=O)CN(C)S(=O)(=O)c2ccc(C)cc2)c(OC)c1` was -47.6%; that for `CCOC(=O)C1=C(C)N(C[C@@H]2CC[C@@H](Cc3ccc(-c4ccccc4)cc3)O2)C(=O)NC1c1ccc([N+](=O)[O-])cc1` (stereo partly drawn) was -13%.

As for `C=CC[C@H](CC(=O)OC(C)(C)C)C(=O)OC[C@H]1CCCN1C(=O)[C@H](CC=C)CC(=O)N(CCO)Cc1ccccc1`, the inhibition is -15.6%. With `COc1cc(/C=C2/SC(=S)N(Cc3ccccc3)C2=O)cc(OC)c1O` the figure was 31.2%; with `Cc1cc(C(=O)NC2CCCc3c2cnn3-c2cccc(C)c2C)c(C)o1` (stereo not drawn), 26.6%; with `O=C(COC(=O)/C=C/c1cccc(Cl)c1)NCc1cccs1`, -21.7%. As to `NS(=O)(=O)c1cccc(NC(=O)COC(=O)c2cc([N+](=O)[O-])ccc2N2CCCC2)c1`, the inhibition was -7.78%.

For `N#CC(=C1CCCC1)c1nc(-c2ccc(Cl)cc2)cs1`, the inhibition is -23.8%. On to `CC(=O)c1c(C)[nH]c(C(=O)COC(=O)c2cccs2)c1C`, for which the inhibition is -11.4%. With `CN(c1ccccc1)S(=O)(=O)c1cccc(NC(=O)Cc2ccc(Cl)cc2)c1` the figure was 42.1% (active); with `CCOC(=O)Cn1c(=O)oc2cc(S(=O)(=O)N(C)Cc3ccco3)ccc21`, -12%; with `COc1ccc(C2=Nn3c(nnc3-c3ccccc3OC)SC2)cc1OC1CCCC1`, -19.5%. The value for `COc1cccc2sc3cc(NCC[C@@H]4CCCN4C)ccc3c(=O)c12` was -2.27%. Take `CN1C(=O)c2cccc3c(N)ccc(c23)C1=O`: the inhibition is 41.1% (active).

Turning to `N#C/C(=C1/CCCN1)c1ccccn1`, the inhibition is -3.72%. The value for `CCN(CC(=O)NC(C)C)C(=O)c1cc(S(=O)(=O)N2CCCCC2)ccc1N1CCCCC1` was -37.7%; that for `Cc1ccc(C(=O)OCc2nc(N)nc(Nc3ccccc3C)n2)cc1` was -15.1%. Take `Cc1cc2nc3c(=O)n(Cc4ccccc4)c(=O)[nH]c3nc2cc1N`: the inhibition is 54.6% (active). The value for `CCC(C(=O)Nc1ccc2c(c1)OCCO2)c1ccccc1` (stereo not drawn) was 3.71%; that for `CN(C)S(=O)(=O)c1ccc(N2CCCC2=O)c([N+](=O)[O-])c1` was -12.1%. The value for `O=C(CC1SCCNC1=O)Nc1ccc(Cl)c(Cl)c1` (stereo not drawn) was -14.2%; that for `C/C(N)=C(/C#N)C(=O)COC(=O)c1cc(-c2cccc(Br)c2)nc2ccccc12` was 15.2%.

Take `C[C@H](CO)N1C[C@H](C)[C@H](CN(C)CC2CC2)Oc2ccc(NC(=O)CCN3CCOCC3)cc2C1=O`: the inhibition is 7.19%.

With `CC(C#N)OC(=O)c1cccnc1SCC(=O)Nc1ccc2c(c1)OCO2` (stereo not drawn), the inhibition is -1.89%.
